Calls of active or inactive are those of the source. Rule for the calls: active = hit-call score of the fitted dose curve at least 0.9, where 1 is the maximum; inactive = score below 0.9. *1 amine or outer side, *2 acyl side, *3 side chain or, on linkers, in order; H or OH if unused. Where a SMILES comes first, the peptide text is derived from it. Bridges are numbered along the chain shown (N, C = ends). Roman numbers before positions name the chains, in order. [ ]: non-standard residue; d: D form. Actinocin(9to1) = Cc1c2oc3c(C)ccc(C(=O)[*:1])c3nc-2c(C(=O)[*:2])c(N)c1=O; NMeV = CN[C@H](C(=O)O)C(C)C; Sar = CNCC(=O)O
These compounds were tested on SRY-box transcription factor 17 (SOX17) Protein Expression, Deisenroth Lab, SOX17 (gene 64321) (assay: CCTE_Deisenroth_DEVTOX-GLR_legacy_Sox17: (Legacy) CCTE's DevTox GLR-Endo Assay Evaluation of SRY-box transcription factor 17 (SOX17) Protein Expression, Deisenroth Lab (AID 2284341)). Conditions: actives raise or lower the signal.
Description: CCTE_Deisenroth_DEVTOX-GLR_legacy assay is a cell-based, multiplex-readout assay that uses RUES2-GLR, a human pluripotent cell line, with measurements taken at 48 hours after chemical dosing in a 384-well microplateCCTE_Deisenroth_DEVTOX-GLR_legacy_Sox17 is one of 4 assay components calculated from the CCTE_Deisenroth_DEVTOX-GLR_legacy assay and it measures an increase in the percentage of cells in an endoderm state. It is designed to make measurements of inducible reporter a form of fluorescent protein induction as detected with optical fluorescence microscopy. Percentage Sox17+ cells are determined by calculating the number of Sox17+ cells divided by cell count. A cell is Sox17+ if the cell Sox17 mean intensity is 5x BMAD above the pluripotent control median cell Sox17 mean. The assay endpoints were analyzed with bidirectional fitting relative to 0.2% DMSO control in the CCTE_Deisenroth_DEVTOX-GLR_Endo assay.Data from the assay component CCTE_Deisenroth_DEVTOX-GLR_legacy_Sox17 was analyzed into 1 assay endpoint. This assay endpoint, CCTE_Deisenroth_DEVTOX-GLR_legacy_Sox17, was analyzed with bidirectional fitting relative to DMSO as the negative control and baseline activity. Using a type of inducible reporter, gain or loss-of-signal activity can be used to understand changes in gene expression. Furthermore, this assay endpoint can be referred to as a primary readout, because this assay has produced multiple assay endpoints where this one serves as a measure of endoderm differentiation. To generalize the intended target to other relatable targets, this assay endpoint is annotated to the transcription factor intended target family, where the subfamily is SRY-related HMG-box.
All assay protocols are aligned to the DevTox GLR-Endo assay workflow. Cells are seeded into 384-well microplates for 24 hours prior to initiating differentiation in defined media for a total duration of 48 hours. A total of two chemical exposures are administered in 24-hour intervals during the 48-hour differentiation period. At the assay termination point, cells are fixed and stained with a fluorescent dye demarcating the nucleus. High-content imaging is used to acquire brightfield and fluorescent channel images across 5 fields per well. Cell identification and mean biomarker fluorescence intensities are calculated with image analysis software to determine the total cell counts for viability assessment and the biomarker expression frequency for each lineage-dependent assay. A typical experimental design tests a 10-point concentration series (1 nM - 200 uM) for 28 compounds in single technical replicate. Assay plate controls include non-differentiated pluripotent cells (baseline control), lineage-specific differentiated cells (differentiation control), and DMSO solvent exposed differentiated cells (solvent control). Experiments typically comprise a minimum of four experimental replicates (n=4).

Compound	AC50
COc1cc2c(Nc3ccc(Br)cc3F)ncnc2cc1OCC1CCN(C)CC1	4.92 µM (active)
CCCCCN=C(N)N/N=C/c1c[nH]c2ccc(OC)cc12	5.47 µM (active)
COc1cc2ncnc(Nc3ccc(F)c(Cl)c3)c2cc1OCCCN1CCOCC1	5.74 µM (active)
CNC(=O)c1cc(Oc2ccc(NC(=O)Nc3ccc(Cl)c(C(F)(F)F)c3)cc2)ccn1	0.609 µM (active)
Nc1cccc2c1CN(C1CCC(=O)NC1=O)C2=O (stereo not given)	0.328 µM (active)
Cc1c2oc3c(C)ccc(C(=O)N[C@@H]4C(=O)N[C@H](C(C)C)C(=O)N5CCC[C@H]5C(=O)N(C)CC(=O)N(C)[C@@H](C(C)C)C(=O)O[C@@H]4C)c3nc-2c(C(=O)N[C@@H]2C(=O)N[C@H](C(C)C)C(=O)N3CCC[C@H]3C(=O)N(C)CC(=O)N(C)[C@@H](C(C)C)C(=O)O[C@@H]2C)c(N)c1=O (I: T[dV]P[Sar][NMeV] / II: T[dV]P[Sar][NMeV]; ester I:1-I:C, II:1-II:C; linker I:N-II:N via Actinocin(9to1))	0.000544 µM (active)
CC1=C(/C=C/C(C)=C/C=C/C(C)=C\C(=O)O)C(C)(C)CCC1	0.159 µM (active)
Cc1nc(Nc2ncc(C(=O)Nc3c(C)cccc3Cl)s2)cc(N2CCN(CCO)CC2)n1	0.811 µM (active)
O=C1Cc2cc(CCN3CCN(c4nsc5ccccc45)CC3)c(Cl)cc2N1	3.91 µM (active)
CCN(CC)CCNC(=O)c1c(C)[nH]c(/C=C2\C(=O)Nc3ccc(F)cc32)c1C	0.623 µM (active)
O=c1[nH]c(=O)n([C@H]2C[C@H](O)[C@@H](CO)O2)cc1Br	0.857 µM (active)
CN1CCN2c3ccccc3Cc3ccccc3C2C1 (stereo not given)	34.3 µM (active)
Cc1ccc(NC(=O)c2ccc(CN3CCN(C)CC3)cc2)cc1Nc1nccc(-c2cccnc2)n1	16.5 µM (active)
Cc1nc2sccn2c(=O)c1CCN1CCC(=C(c2ccc(F)cc2)c2ccc(F)cc2)CC1	11 µM (active)
O=C(c1ccc(F)cc1)C1CCN(CCn2c(=O)[nH]c3ccccc3c2=O)CC1	39.9 µM (active)
